Vaccinia Venus: inhibitors of vaccinia virus (Venus reporter); Vaccinia virus Venus reporter expression, fluorescence; actives 0.46% (n = 330,000); Potency, µM (doses to about 36.5 µM), for inactives: at the highest dose activity change, negative = inhibition, actives largely listed as inhibitors; AID 720580; calls by dose curve; tested in A549 cells; note: potency is the fitted concentration of half-maximal effect; nearly all actives have a fitted effect of over 30% in size
FMDV inh: foot and mouth disease virus antiviral activity | FMDV antiviral cell-based qHTS | Potency, µM (top dose mostly 57.9 µM), without a hit: at the highest dose activity change, negative = inhibition, hits mostly inhibitors | actives 1.2% (n = 410,000) | AID 1159524; calls by dose curve; tested in HEK293T cells; note: read-out not given here; potency is the fitted concentration of half-maximal effect; nearly all actives have a fitted effect of over 45% in size
Lassa entry inh: inhibitors of Lassa virus binding or cell entry. Lassa virus pseudotype entry inhibition, cell reporter. Potency, µM (series often up to 37.9 µM), for the others: at the highest dose activity change, negative = inhibition, hits mostly inhibitors. actives 1.2% (n = 300,000). AID 540256; calls by dose curve; tested in HEK293 cells; note: potency is the fitted concentration of half-maximal effect; nearly all actives have a fitted effect of over 50% in size
HCMV antiviral: blocks human cytomegalovirus replication | HFF cells, HCMV-luciferase reporter, 72 h; active compounds read low | activity change, negative = inhibition, % at 57.5 µM | actives 4.5% (n = 410,000); in the data active = activity change below about -60%; inconclusive = no clear call, values can overlap the other calls; inactive = above about -39%
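Cell-based, HFFs, 1000 cells/well, 16 h 37C; cpds in DMSO + HCMV-luc, MOI 1 PFU/cell; 72 h 37C; OneGlo luminescence after 5 min RT; norm. to buffer vs Salinomycin 10uM.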
MARV entry inh: blocks Marburg virus binding to or entry into cells | Marburg virus pseudotyped entry inhibition, cell reporter | Potency, µM (top dose mostly 37.8 µM), for inactives: top-dose activity change, negative = inhibition, usual class: inhibitors | actives 1.8% (n = 300,000) | AID 540276; calls by dose curve; tested in HEK293 cells; note: potency is the fitted concentration of half-maximal effect
VACV mCherry inh: inhibitors of vaccinia virus infection (mCherry reporter signal) | Potency, µM (titrated, usually from 36.5 µM), for inactives: top-dose activity change, negative = inhibition, hits mostly inhibitors | Vaccinia virus mCherry reporter infection, fluorescence | AID 720579 | actives 0.63% (n = 310,000); calls by dose curve; tested in A549 cells; note: potency is the fitted concentration of half-maximal effect; nearly all actives have a fitted effect of over 35% in size
The depositor's hits bear a star; [ ] = another dose, or the depositor's remark. A selection: hits, their analogues and other compounds. The true share with any hit is near 6.5%. % is set by controls: 0 for no effect and ±100 for the full control effect.

Screening COc1ccc2c(c1)c1c(c(=O)n(-c3ccc(F)c(Cl)c3)c(=O)n1Cc1cccc(C)c1)n2C returned Vaccinia Venus -4.8%, FMDV inh -20.7%, Lassa entry inh 27.8%[46.1 µM], HCMV antiviral 12.5 and VACV mCherry inh -11.7%.
For N/C(Cc1ccc(Cl)cc1)=N\OC(=O)c1ccccc1 the results were Vaccinia Venus -18.9%, FMDV inh -6.3%, Lassa entry inh inconclusive, HCMV antiviral 33.0, MARV entry inh 12.6µM* and VACV mCherry inh -11.8%.
Screening O=c1c(N2CCN(c3cccc(Cl)c3)CC2)csc2ccc(Cl)cc12 returned Vaccinia Venus -11.0%, FMDV inh -7.4%, Lassa entry inh -26.0%[46.1 µM], HCMV antiviral 35.9 and VACV mCherry inh -6.2%.
Cc1cc2nc(N3CCCN(Cc4cccn4-c4ncccn4)CC3)nc(C)c2cc1C was read as Vaccinia Venus 11.9%, FMDV inh -14.5% and VACV mCherry inh -18.2%.
For CCc1ccc(OCC2NCCc3cc(OC)c(OC)cc32)cc1 (stereo not given) the results were FMDV inh -22.4% and HCMV antiviral -89.6*.
S=c1[nH]cc(-c2ccccc2)n1-c1ccccc1 was read as Vaccinia Venus -21.8%, FMDV inh -7.6%, Lassa entry inh -4.8%, HCMV antiviral 31.3, MARV entry inh -0.9% and VACV mCherry inh -26.6%.
Screening CC(C)(C)c1nc(NC(=O)Nc2ccccc2)sc1Br returned FMDV inh inconclusive and HCMV antiviral -97.3*.
Screening O=C(NCCc1nnc2n1CCN(Cc1c(F)cccc1F)CC2)c1ccco1 returned Vaccinia Venus -0.7%, FMDV inh -19.6% and VACV mCherry inh -1.9%.
Screening COc1ccc(C(=O)c2sc(Nc3ccccc3)nc2N)cc1OC returned Vaccinia Venus inconclusive, FMDV inh inconclusive, Lassa entry inh -27.7%, HCMV antiviral -92.1*, MARV entry inh inconclusive and VACV mCherry inh inconclusive.
Screening Cn1c(=S)[nH]c2cc(C(=O)N3CCN(Cc4cccs4)CC3)ccc2c1=O returned Vaccinia Venus -17.5% and VACV mCherry inh -27.5%.
Screening CS(=O)(=O)c1ccc(C(=O)OCC(=O)N2CCCC2)cc1[N+](=O)[O-] returned Vaccinia Venus -14.8% and VACV mCherry inh -2.8%.
CCc1cccc(NC(=O)C2CCCN2S(=O)(=O)c2ccc3nc(-c4ccccc4)[nH]c3c2)c1 (stereo not given) was read as Vaccinia Venus inconclusive, FMDV inh -23.7%, Lassa entry inh -24.0%[46.1 µM], HCMV antiviral -60.3* and VACV mCherry inh inconclusive.
`Cc1cc(C)c(C(=O)NCc2nc(-c3cccc(NC(=O)C4CCCN(C)C4)c3)oc2C)[nH]1` (stereo not given) gave Vaccinia Venus -8.2%, FMDV inh -6.4% and VACV mCherry inh -15.3%.
Screening CC(C)(C)c1ccc(C(=O)Nc2ccc(Oc3cccnc3)nc2)cc1 returned Vaccinia Venus inconclusive, FMDV inh 35.5µM*, Lassa entry inh inconclusive, HCMV antiviral -65.6*, MARV entry inh 9.1% and VACV mCherry inh -24.2%.
O=C(N/N=C/c1ccc([N+](=O)[O-])s1)c1ccccc1Br was read as Vaccinia Venus 11.2µM*, Lassa entry inh inconclusive, HCMV antiviral -77.4*, MARV entry inh inconclusive and VACV mCherry inh inconclusive.
For Nc1c(C(=O)Nc2ccc3c(c2)OCCO3)nnn1Cc1ccc(Cl)cc1 the results were Vaccinia Venus -19.0%, FMDV inh 46.9%, Lassa entry inh -1.6%, HCMV antiviral 28.9, MARV entry inh 9.4% and VACV mCherry inh -21.4%.
`O=C(O)CNC(=O)c1ccccc1I` gave HCMV antiviral 10.7.
`O=C(Nc1nc2ccccc2s1)c1cnccn1` gave Vaccinia Venus -15.1%, Lassa entry inh inconclusive, HCMV antiviral 126.3, MARV entry inh 6.51µM* and VACV mCherry inh -12.7%.
`COc1cc(NS(=O)(=O)c2ccc(NC(=S)NC(=O)CC(C)C)cc2)nc(OC)n1` gave Vaccinia Venus inconclusive, FMDV inh 94.1%, Lassa entry inh 8.0%, HCMV antiviral 20.2, MARV entry inh -16.2%[46.1 µM] and VACV mCherry inh 11.2µM*.
For COC[C@@H]1CCCN1c1ccc2c(c1)O[C@@H](COCc1ccccc1)CN([C@@H](C)c1ccccc1)S2(=O)=O the results were Vaccinia Venus -13.1%, FMDV inh 36.4%, HCMV antiviral -15.4 and VACV mCherry inh -11.3%.
`O=C(NC1CCN(S(=O)(=O)c2cccc([N+](=O)[O-])c2)CC1)C1CCCCC1` gave Vaccinia Venus -4.4%, FMDV inh 0.0%, Lassa entry inh 4.5%, HCMV antiviral 9.5, MARV entry inh -2.4%[46.1 µM] and VACV mCherry inh -2.2%.
CCc1ccccc1NC(=O)c1ccc(F)c(S(=O)(=O)N2CCN(c3ccccc3OC)CC2)c1 was read as Vaccinia Venus -27.8%, FMDV inh inconclusive, Lassa entry inh inconclusive, HCMV antiviral -62.4* and VACV mCherry inh -23.5%.
Screening COC(=O)/C=C1/SC(=NC(=O)c2cccc([N+](=O)[O-])c2)NC1=O returned Vaccinia Venus -3.7%, FMDV inh -26.7%, Lassa entry inh 7.5%[46.1 µM], HCMV antiviral 10.3, MARV entry inh inconclusive and VACV mCherry inh -1.1%.
CCOC(=O)c1ccc(NC(=O)Nc2ccc3snnc3c2)cc1 was read as Vaccinia Venus -0.2%, FMDV inh -3.8%, Lassa entry inh 10.1%[46.1 µM], HCMV antiviral -105.6*, MARV entry inh 15.7%[46.1 µM] and VACV mCherry inh -2.6%.
For CC(C)CCNC(=O)C(c1ccc(O)cc1)N(Cc1cccs1)C(=O)C1COc2ccccc2O1 (stereo not given) the results were Vaccinia Venus 28.2µM*, FMDV inh inconclusive, Lassa entry inh 16.4µM*, HCMV antiviral -93.6*, MARV entry inh inconclusive and VACV mCherry inh 11.2µM*.
CCCCC(=NCCc1c(C)[nH]c2ccc(OC)cc12)C1=C(O)CC(c2ccccc2)CC1=O (stereo not given) was read as Vaccinia Venus -24.4%, FMDV inh inconclusive, Lassa entry inh inconclusive, HCMV antiviral -27.2, MARV entry inh 7.94µM* and VACV mCherry inh inconclusive.
Screening C[C@H]1CN=C(N(C)C)N1CC1CCC(C(C)(C)C)CC1 (stereo not given in full) returned Vaccinia Venus inconclusive, FMDV inh inconclusive, HCMV antiviral -9.9 and VACV mCherry inh 7.94µM*.
O=C(CN1CCN(c2ncccn2)CC1)N1CCCc2c1c(=O)oc1ccc(O)cc21 was read as Vaccinia Venus inconclusive, FMDV inh 2.1%, Lassa entry inh 0.4%, HCMV antiviral -18.4 and MARV entry inh 2.6%.
For Cc1cccc(Nc2nc(N)nc(CN3CCC(C(N)=O)CC3)n2)c1C the results were Vaccinia Venus -1.0%, FMDV inh -6.0%, Lassa entry inh 5.5%, HCMV antiviral 30.8 and MARV entry inh 11.5%.
Screening COc1cc(/C=C/C(=O)c2ccc(NS(=O)(=O)c3ccc(C)cc3)cc2)ccc1OC(F)F returned Vaccinia Venus inconclusive, FMDV inh inconclusive, Lassa entry inh inconclusive, HCMV antiviral -70.7*, MARV entry inh inconclusive and VACV mCherry inh inconclusive.
Screening CCOc1ccc(NC(=O)CC2C(=O)N(c3ccc(Cl)cc3)C(=O)N2Cc2cccs2)cc1 (stereo not given) returned Vaccinia Venus -9.8%, FMDV inh -3.5%, Lassa entry inh -7.9%[46.1 µM], HCMV antiviral -24.5 and VACV mCherry inh -7.0%.
`COc1ccc2[nH]c(=O)c(CN(Cc3ccco3)Cc3nnnn3Cc3ccccc3)cc2c1` gave Vaccinia Venus -14.7%, FMDV inh -16.4%, Lassa entry inh -13.1%, HCMV antiviral -30.6, MARV entry inh -17.8% and VACV mCherry inh -14.0%.
